Experimental data published in PubChem BioAssay (NCATS).
Records with an inconclusive call do not appear. The source made the active and inactive calls. Calls come from the whole dose curve; as a rule, active = well fitted curve in the direction sought with a large enough effect; inconclusive = small, poorly fitted or top-dose-only effect, or another doubt; inactive = no such curve, though single readings can be large; an effect the other way counts as inactive or inconclusive.

What was measured:
[1] = Quantitative highthroughput screen to assess conditional lethalithy of NOMO1 cells grown in RPMI1640 with untreated serum (RPMI+s) (AID 1963876); note: nearly all actives have a fitted effect of over 35% in size;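 for viability: 100% = DMSO wells and 0% = empty wells without cells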
In short: (§1)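 Each medium arm—HPLM with 10% dialyzed FBS, or RPMI1640 with 5 mM glucose and 10% untreated or dialyzed FBS—was screened against an 11-point, 3-fold compound titration for 48 h at 37 °C, with CellTiter-Glo luminescence as endpoint.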

[2] = Quantitative highthroughput screen to assess conditional lethalithy of NOMO1 cells grown in RPMI1640 with dialyzed fetal bovine serum (RPMI+ds) (AID 1963877); note: nearly all actives have a fitted effect of over 30% in size;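 for viability: series mostly up to about 46 µM; 100% = DMSO control wells and 0% = empty wells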
In short: as §1

[3] = Quantitative highthroughput screen to assess conditional lethalithy of NOMO1 cells grown in Human Plasma-Like Medium with dialyzed fetal bovine serum (HPLM+ds) (AID 1963878); note: nearly all actives have a fitted effect of over 35% in size;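 for viability: 100% = DMSO wells and 0% = empty wells on each plate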
In short: as §1

[4] = Quantitative highthroughput screen to assess conditional lethalithy of P12 Ichikawa cells grown in Human Plasma-Like Medium with dialyzed fetal bovine serum (HPLM+ds) (AID 1963879); details: Potency: viability; note: nearly all actives have a fitted effect of over 35% in size; for viability: series mostly up to about 46 µM
In short: as §1

[5] = Quantitative highthroughput screen to assess conditional lethalithy of P12 Ichikawa cells grown in RPMI1640 with dialyzed fetal bovine serum (RPMI+ds) (AID 1963880); details: Potency: P12-Ichikawa viability; note: nearly all actives have a fitted effect of over 35% in size;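 for viability: 100% = DMSO wells and 0% = empty wells on each plate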
In short: as §1

[6] = Quantitative highthroughput screen to assess conditional lethalithy of P12 Ichikawa cells grown in RPMI1640 with untreated serum (RPMI+s) (AID 1963881); details: Potency: viability; note: nearly all actives have a fitted effect of over 35% in size;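 for viability: series mostly up to about 46 µM; 100% = DMSO wells and 0% = empty wells without cells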
In short: as §1

[7] = Quantitative highthroughput screen to assess conditional lethalithy of SEM cells grown in Human Plasma-Like Medium with dialyzed fetal bovine serum (HPLM+ds) (AID 1963882); note: nearly all actives have a fitted effect of over 35% in size; for viability: series mostly up to about 46 µM
In short: as §1

[8] = Quantitative highthroughput screen to assess conditional lethalithy of SEM cells grown in RPMI1640 with dialyzed fetal bovine serum (RPMI+ds) (AID 1963884); note: nearly all actives have a fitted effect of over 35% in size;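 for viability: series mostly up to about 46 µM; 100% = DMSO control wells and 0% = empty wells without cells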
In short: as §1

[9] = Cellular viability qHTS for adrenocortical cancer (ACC) cell line SW-13 (AID 1963989); details: SW-13 ACC cells viability, CellTiter-Glo, 48 h; activity (max response): stronger effect = lower value; note: nearly all actives have a fitted effect of over 65% in size;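 for activity (max response): cells grown in serum-free medium with ITS supplement; % is set by controls: 0 for no effect and ±100 for the full control effect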
In short: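 Compound titrations (up to 46 uM final, in DMSO) were applied to SW-13 cells for 48 h at 37C/5% CO2. Reading used CellTiter-Glo after 20 min at room temperature; fitted curves yielded IC50 and efficacy.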

[10] = Quantitative highthroughput screen to assess conditional lethalithy of SEM cells grown in RPMI1640 with unreated serum (RPMI+s) (AID 1963883); note: nearly all actives have a fitted effect of over 35% in size;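 for viability: 100% = DMSO wells and 0% = empty wells without cells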
In short: as §1

[11] = Cellular viability qHTS for adrenocortical cancer (ACC) cell line NCI-H295R (AID 1963990); note: nearly all actives have a fitted effect of over 60% in size
In short: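 Readout: CellTiter-Glo luminescence, 20 min RT. Exposure: 48 h, 37C/5% CO2. Cells: NCI-H295R, ITS-DMEM serum-free. Range: up to 46 uM. Analysis: 4PL fit, IC50 plus efficacy.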
Potency is the fitted concentration of half-maximal effect.

COc1cc(C)c(C=CC(C)=CC=CC(C)=CC(=O)O)c(C)c1C
inactive: Potency [1] | Potency [2] | Potency [3] | Potency [4] | Potency [5] | Potency [6] | Potency [7] | Potency [8]

C#CCN(C)CC1=Cc2ccccc2Oc2ccccc21
inactive: Potency [1] | Potency [2] | Potency [3] | Potency [4] | Potency [5] | Potency [6] | activity (max response) [9] 0.599%

C[N+]1(C)[C@@H]2CC(OC(=O)[C@H](CO)c3ccccc3)C[C@H]1[C@H]1O[C@@H]12 (stereo not given in full)
inactive: Potency [1] | Potency [2] | Potency [3] | Potency [4] | Potency [5] | Potency [7] | Potency [10] | Potency [8]

CCOC(=O)C1=C[C@@H](OC(CC)CC)[C@H](NC(C)=O)[C@@H](N)C1
inactive: Potency [1] | Potency [2] | Potency [3] | Potency [4] | Potency [5] | Potency [6] | Potency [10] | Potency [8] | activity (max response) [9] 7.32% | Potency [11]

C[C@]12CC[C@@H]3c4ccc(O)cc4CC[C@H]3[C@H]1C[C@@H](O)[C@H]2O
inactive: Potency [1] | Potency [2] | Potency [3] | Potency [4] | Potency [5] | Potency [7] | Potency [10] | Potency [8]

COC(=O)[C@]12CCC(C)(C)C[C@@H]1[C@@H]1C(=O)C=C3[C@@]4(C)C=C(C#N)C(=O)C(C)(C)[C@@H]4CC[C@@]3(C)[C@]1(C)CC2
active: Potency [1] 9.35 µM | Potency [2] 8.33 µM | Potency [3] 9.35 µM | Potency [4] 9.35 µM | Potency [5] 8.33 µM | Potency [7] 7.43 µM | Potency [10] 9.35 µM | Potency [8] 6.62 µM

CC(=O)[C@H]1CC[C@H]2[C@@H]3CCC4=CC(=O)CC[C@]4(C)[C@H]3CC[C@]12C
inactive: Potency [1] | Potency [2] | Potency [3] | Potency [4] | Potency [5] | Potency [7] | Potency [10]

CC=C1C2C=C(C)CC1(N)c1ccc(=O)[nH]c1C2 (stereo not given)
inactive: Potency [1] | Potency [2] | Potency [3] | Potency [4] | Potency [5] | Potency [6] | Potency [10] | Potency [8]

C[C@]12CC[C@H](O)CC1=CC[C@@H]1[C@H]2CC[C@]2(C)C(c3cccnc3)=CC[C@H]12
inactive: Potency [1] | Potency [2] | Potency [3] | Potency [4] | Potency [5] | Potency [6] | Potency [10] | Potency [8]

CC(C)c1nc(CN(C)C(=O)N[C@H](C(=O)N[C@@H](Cc2ccccc2)C[C@H](O)[C@H](Cc2ccccc2)NC(=O)OCc2cncs2)C(C)C)cs1
inactive: Potency [1] | Potency [2] | Potency [3] | Potency [4] | Potency [5] | Potency [6] | Potency [7] | Potency [8]

NS(=O)(=O)c1cc(C(=O)O)c(NCc2ccco2)cc1Cl
inactive: Potency [1] | Potency [2] | Potency [3] | Potency [4] | Potency [5] | Potency [6] | activity (max response) [9] -1.8% | Potency [11]

CC(=NNC(=S)N1CCC1)c1ccccn1
active: Potency [1] 0.0083 µM | Potency [2] 0.0053 µM | Potency [3] 0.0047 µM | Potency [4] 0.0053 µM | Potency [6] 0.0059 µM | Potency [7] 0.0026 µM | Potency [10] 0.0033 µM | Potency [8] 0.0021 µM

Cc1ccc(/C=N/NC(=O)c2ccccc2Oc2ccccc2)o1
inactive: Potency [1] | Potency [2] | Potency [3] | Potency [4] | Potency [5] | Potency [7] | Potency [11]

CC(=O)O[C@]1(C(C)=O)CC[C@H]2[C@@H]3C=C(C)C4=CC(=O)CC[C@]4(C)[C@@H]3CC[C@@]21C
inactive: Potency [1] | Potency [2] | Potency [3] | Potency [4] | Potency [6] | Potency [7] | Potency [10] | Potency [8]

CN[C@H](CC(C)C)C(=O)N[C@H]1C(=O)N[C@@H](CC(N)=O)C(=O)N[C@@H]2C(=O)N[C@H]3C(=O)N[C@H](C(=O)N[C@H](C(=O)O)c4cc(O)cc(O)c4-c4cc3ccc4O)[C@H](O)c3ccc(c(Cl)c3)Oc3cc2cc(c3O[C@@H]2O[C@H](CO)[C@@H](O)[C@H](O)[C@@H]2O[C@H]2C[C@](C)(N)[C@H](O)[C@H](C)O2)Oc2ccc(cc2Cl)[C@H]1O
inactive: Potency [1] | Potency [2] | Potency [3] | Potency [4] | Potency [7] | Potency [10] | Potency [8]

Cc1ccc2c(c1)c1c(n2CCc2ccc(C)nc2)CCN(C)C1
inactive: Potency [1] | Potency [2] | Potency [3] | Potency [4] | Potency [5] | Potency [10] | Potency [8]

COc1cc(O)c2c(c1)C1OC1C[C@H](O)[C@H](O)C(=O)C=CC[C@H](C)OC2=O (stereo not given in full)
active: Potency [1] 13.2 µM | Potency [2] 13.2 µM | Potency [3] 10.5 µM | Potency [4] 18.7 µM | Potency [6] 18.7 µM | Potency [7] 4.69 µM | Potency [10] 7.43 µM | Potency [8] 4.18 µM | Potency [9] 15.8 µM | Potency [11] 15.8 µM

CCCCOCCOc1nc(-c2ccc(C(=O)O)c(F)c2)sc1C
inactive: Potency [1] | Potency [2] | Potency [3] | Potency [4] | Potency [6] | Potency [7] | Potency [10] | Potency [8] | activity (max response) [9] -9.17% | Potency [11]
